# A selection: hits, their analogues and other compounds. The true share with any hit is near 2.8%.
# CtBP-E1A blk = blocks the CtBP interaction with E1A; AlphaScreen GST-E1A/His-CtBP binding, 1536-well; stronger effect = lower value; activity change, % (test concentration not listed); 340,000 compounds, 0.49% hits; in the data active means activity change below about -65%; inconclusive means mostly about -30% to -63%; further: on the % scale 0 is the no-effect control and ±100 the full control effect
#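 GST-E1A and His-tagged CtBP (125 nM each as 5X stock) were preincubated with pin-transferred compound for 2 h at 37 °C in the dark, then glutathione donor and nickel acceptor beads were added for 1 h before AlphaScreen reading.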
# ATXN2 expr inh = ATXN2 expression inhibition; HEK-293 ATXN2-luciferase reporter, luminescence, 24 h; Potency, µM (doses to about 57 µM), for inactives: at the top dose activity change, negative = inhibition, usual class: inhibitors; 360,000 compounds, 0.72% hits; AID 1745845; further: potency means the concentration at half of the fitted maximal effect; on the % scale 0 is the no-effect control and ±100 the full control effect; nearly all actives have a fitted effect of over 55% in size
#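 ATXN2-luciferase reporter cells (luciferase flanked by upstream and downstream ATXN2 gene portions) were treated 24 h at 37 °C with compounds at up to 57 uM. SteadyGlo luminescence gave expression; GF-AFC fluorescence gave viability.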
# TGFb inhibitor = blocks TGF-b signaling | HepG2 CAGA-GFP TGF-b/SMAD3 reporter, GFP fluorescence, 18 h; TGF-beta stimulated, 500 pg/mL final | Potency, µM (series often up to 46.1 µM), for the others: at the highest dose activity, negative = inhibition, usual class: inhibitors | 410,000 compounds, 1.2% hits; further: potency means the concentration at half of the fitted maximal effect; on the % scale 0 is the no-effect control and ±100 the full control effect; nearly all actives have a fitted effect of over 65% in size
#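 Cell-based qHTS in HEPG2 carrying a CAGA-GFP Smad reporter; compounds added before 500 pg/mL final TGF-beta, 18 h incubation at 37 degrees C, GFP fluorescence quantified per cell by imaging cytometry.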
# HepG2 tox = counter-screen for TGF-b inhibitors: cytotoxicity in HepG2 cells. AID 588856. 410,000 compounds, 0.76% hits. Potency, µM (highest dose often 46.1 µM), without a hit: at the top dose activity change, negative = cytotoxicity, actives largely listed as cytotoxic. HepG2 CAGA-GFP viability, ATP luminescence, 18 h; further: potency means the concentration at half of the fitted maximal effect
#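 HepG2 CAGA-GFP cells (1000/well, DMEM with 1% FBS) received compound, then TGF-beta at 500 pg/mL final, and were incubated 18 hours at 37 degrees C. Viability was read by CellTiter-Glo luminescence. Media-only wells were set as complete cell-killing and DMSO as no toxicity.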
# Six1-Eya2 inh = blocks human Six1 binding to Eya2. AlphaScreen GST-Six1/His-Eya2 binding, biochemical; stronger effect = lower value. Q15475+O00167. activity change, % (test concentration not listed). 360,000 compounds, 0.56% hits; in the data active means activity change below about -65%; inconclusive means mostly about -30% to -63%; further: on the % scale 0 is the no-effect control and ±100 the full control effect
# Target sequence (O00167 whole entry, looked up): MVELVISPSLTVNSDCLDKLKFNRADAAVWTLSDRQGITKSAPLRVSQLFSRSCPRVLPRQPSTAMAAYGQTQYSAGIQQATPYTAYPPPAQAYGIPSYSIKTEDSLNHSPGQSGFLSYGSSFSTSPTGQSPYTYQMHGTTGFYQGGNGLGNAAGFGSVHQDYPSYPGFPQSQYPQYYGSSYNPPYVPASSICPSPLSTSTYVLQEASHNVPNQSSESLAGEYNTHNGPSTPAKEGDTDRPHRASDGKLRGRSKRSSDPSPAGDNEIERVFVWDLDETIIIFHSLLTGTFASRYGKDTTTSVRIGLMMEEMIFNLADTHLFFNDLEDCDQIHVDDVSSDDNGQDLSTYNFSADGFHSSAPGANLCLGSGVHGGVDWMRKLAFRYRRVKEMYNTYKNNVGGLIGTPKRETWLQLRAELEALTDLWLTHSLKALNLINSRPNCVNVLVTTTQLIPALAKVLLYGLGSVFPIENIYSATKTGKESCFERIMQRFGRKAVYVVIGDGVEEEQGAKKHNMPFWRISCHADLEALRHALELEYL
# Target sequence (Q15475 whole entry, looked up): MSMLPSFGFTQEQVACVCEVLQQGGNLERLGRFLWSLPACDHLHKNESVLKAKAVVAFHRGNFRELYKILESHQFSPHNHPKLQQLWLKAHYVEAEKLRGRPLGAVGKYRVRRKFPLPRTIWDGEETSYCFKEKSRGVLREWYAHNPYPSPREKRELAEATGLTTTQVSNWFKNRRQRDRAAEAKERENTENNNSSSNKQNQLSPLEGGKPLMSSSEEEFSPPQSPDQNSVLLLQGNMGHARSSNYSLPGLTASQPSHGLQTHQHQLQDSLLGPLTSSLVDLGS
#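 Compounds are tested against tagged Six1 and Eya2 proteins bridged by glutathione donor and nickel acceptor beads; after a one-hour incubation at 37 °C without light, AlphaScreen emission is recorded.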
# S2 tox = cell viability loss in ATXN counter-screen; S2 cells (HEK-293 line with an ATXN2-luciferase reporter) viability, CellTiter-Fluor protease fluorescence, 24 h; 400,000 compounds, 0.49% hits; Potency, µM (titrated, usually from 56.7 µM), actives largely listed as cytotoxic; further: potency means the concentration at half of the fitted maximal effect; nearly all actives have a fitted effect of over 40% in size
# Starred values were filed as active, the others as inactive; i = inactive; ? = inconclusive; . = not tested or not shown; [ ] = another dose, or the depositor's remark. Unless noted, the call rests on the fitted dose curve; in most records, active means well fitted curve in the direction sought with a large enough effect; inconclusive means small, poorly fitted or top-dose-only effect, or another doubt; inactive means no such curve, though single readings can be large; an effect the other way counts as inactive or inconclusive.
SMILES,CtBP-E1A blk,ATXN2 expr inh,TGFb inhibitor,HepG2 tox,Six1-Eya2 inh,S2 tox
O=C(NCc1cccc(Cl)c1)c1ccc(S(=O)(=O)Nc2cccc(C(F)(F)F)c2)cc1,-6.6,-5.9%,?,10µM*,14.4,i
COc1ccc(CC(N)c2csc(NC(=O)c3cc(C(C)(C)C)oc3C)n2)cc1 (stereo not drawn),2.4,?,?,-102.7%,1.3,28.2µM*
COc1ccccc1C1CN(Cc2c(C)nc3sccn23)Cc2ccccc2O1 (stereo not drawn),.,.,.,.,.,i
Nc1c(Cl)cc(C2=NCCn3nc4cc([N+](=O)[O-])ccc4c32)cc1Cl,.,-8.1%,29.0%,-12.6%,-21.3,i
COC(=O)[C@@H]1CCCN1Cc1ccc2c(c1)CN(Cc1nccs1)CCO2,.,.,.,.,.,i
COc1cccc(C(=O)Nc2nc(-c3ccc(S(=O)(=O)N4CCOCC4)cc3)cs2)c1,-28.1,15.8µM*,7.7%,-1.9%,?,?
CCOc1ccccc1NC(=O)CCSc1nc2n[nH]c(C)c2c(=N)n1-c1ccccc1Cl,-13.8,-30.3%,2.0%,-24.9%,-11.9,i
CC(C)C[C@@H](CO)N(Cc1ccccc1)S(=O)(=O)N(Cc1ccccc1)[C@@H](CO)CC(C)C,.,?,10µM*,15.8µM*,0.7,?
CCc1ccccc1Nc1nn2c(=O)c3ccc(C(=O)NCc4ccccn4)cc3nc2s1,-78.7*,-23.5%,-12.3%,-11.6%,?,i
Cc1oc(-c2ccccc2NC(=O)C2CCCO2)nc1CNC(=O)c1[nH]c2c(C)ccc(C)c2c1C (stereo not drawn),.,.,.,.,.,i
Clc1cccc(-c2nc(-c3ccccn3)no2)c1,6.0,12.6µM*,?,-36.4%,2.0,i
CC1=NOC2(C1)N(C)c1ccccc1C2(C)C (stereo not drawn),-1.6,-4.3%,10.5%,-6.6%,2.5,i
CCCCC(=O)NC(c1cccc([N+](=O)[O-])c1)c1c(OC(C)=O)ccc2ccccc12 (stereo not drawn),-3.6,?,?,-34.9%,-20.8,?
CC(=O)c1ccc(Nc2nc(C(N)Cc3ccc(C(F)(F)F)cc3)cs2)cc1 (stereo not drawn),-2.7,0.0%,?,-93.9%,-2.5,i
O=C(Nc1cccc(Oc2ccccc2)c1)c1ccc(-n2cncn2)c2ccoc12,-6.4,-23.7%,-3.0%,-24.5%,-15.5,6.31µM*
Cc1ccc(Nc2cc(C)nc3nc(Cc4ccc(Cl)cc4)nn23)cc1,.,14.1µM*,3.98µM*,-58.2%,.,.
N#Cc1c(N)n(C2OC(CO)C(O)C2O)c2ncnc(N)c12 (stereo not drawn),9.1,0.299µM*,?,-42.3%,3.6,?
CCn1c2ccccc2c2cc(/C=N/NC(=O)c3cc(O)cc(O)c3)ccc21,-18.5,-22.3%,15.8µM*,-51.6%,-19.2,?
COc1ccc(-c2cn3c(n2)sc2cc(C(=O)NCCCc4ccccc4)ccc23)cc1,.,.,-9.0%,-26.7%,.,.
CC(C)OCCCN1C(=O)c2[nH]nc(-c3ccccc3O)c2C1c1ccccc1F (stereo not drawn),.,.,10µM*,-47.1%,.,.
OCCSc1nc(-c2ccccc2)nc2ccc(F)cc12,.,.,5.9%,-17.5%,-14.4,i
Fc1cc(F)cc(Nc2nc(Cl)nc(NC3CCCC3)n2)c1,.,?,?,-59.6%,.,25.1µM*
O=C(N/N=C/C(Cl)=C/c1ccc([N+](=O)[O-])cc1)C(=O)Nc1cccc(C(=O)O)c1,-92.1*,13.3%,-3.7%,0.4%,?,i
S=C(Nc1ccccc1)Nc1nc2ccccc2n1CCOc1ccccc1,-23.9,?,4.8%,-44.9%,-26.0,i
C[C@H]1O[C@H](O[C@H]2[C@H](O)[C@@H](O)[C@@H](O[C@H]3[C@H](O)[C@@H](O)[C@H](O)O[C@@H]3CO)O[C@@H]2CO)[C@H](O)[C@@H](O)[C@@H]1N[C@H]1C=C(CO)[C@@H](O)[C@H](O)[C@H]1O,.,1.7%,.,.,.,i
SMILES,CtBP-E1A blk,ATXN2 expr inh,TGFb inhibitor,HepG2 tox,Six1-Eya2 inh,S2 tox
Oc1ccc(Br)cc1C1C=C(c2ccc3c(c2)OCO3)NC(c2ccc(F)c(Br)c2)N1 (stereo not drawn),.,.,7.94µM*,-95.9%,.,.
COc1ccc(CC(N)c2csc(NC(=O)Nc3ccccc3Cc3ccccc3)n2)cc1 (stereo not drawn),-29.0,?,?,22.4µM*,-12.2,?
CC(C)(C)c1cc(C(=O)NNc2cc(C(F)(F)F)ccc2Cl)n(Cc2ccccc2)n1,7.1,?,11.2µM*,10µM*,9.4,i
COc1ccc(CNC(=O)c2cnc3sc(N4CCC(C)CC4)nn3c2=O)c(OC)c1,.,2.0%,-14.6%,-18.8%,.,i
CCOc1ccccc1NS(=O)(=O)c1cc(-c2cnc(C3CC3)o2)ccc1C,.,4.8%,-25.4%,-48.6%,.,i
Cc1ccc(C(=O)Oc2cc(C)n(C)c(=O)c2)cc1,-22.6,-16.8%,12.9%,13.8%,-94.5*,i
N#Cc1c(NC(=O)c2ccccc2)sc2c1CCCCC2,-5.2,58.9%,1.2%,-11.2%,12.3,i
Cc1cc(C)c2c(NC(=O)CCl)nn(C)c2n1,-10.9,-3.7%[11.3 µM],-3.4%,-12.7%,-9.2,?
COCc1cc(=O)[nH]c(SCCS(=O)(=O)c2ccc(Cl)cc2Cl)n1,3.7,20µM*,?,-38.9%,-2.7,.
Cc1ccc(NC(=O)C(OC(=O)c2ccc(NC(N)=O)cc2)c2ccccc2)cc1Cl (stereo not drawn),-9.9,26.2%,?,12.6µM*,-8.1,i
COc1ccc2cc(C=O)ccc2c1,.,11.7%,.,.,.,i
CCc1ccc(NC(=O)CN(c2ccc(C)cc2)S(=O)(=O)c2c(C)nn(C)c2C)cc1,.,4.4%,-17.4%,-27.9%,.,i
CCN(CC)S(=O)(=O)c1cccc(C(=O)N/N=C(\C)c2ccc(O)cc2O)c1,?,2.38µM*,20.8%,-29.5%,-66.5*,.
COc1cc(NS(C)(=O)=O)ccc1Nc1c2ccccc2nc2ccccc12,-21.9,0.251µM*,?,-98.2%,-23.9,?
COc1ccc(C2(CNC(=O)C(=O)Nc3ccc(C)c(Cl)c3)CCCC2)cc1OC,.,10.6%,12.0%,-53.2%,.,i
COC(=O)CCn1nnc(-c2cccs2)n1,-1.5,1.8%,11.9%,4.9%,-0.7,i
COCC1CCCN(Cc2ccc3c(c2)CN(C(=O)c2ccc(-n4cccn4)cc2)CCO3)C1 (stereo not drawn),.,.,.,.,.,i
CC(=O)c1cc2ccccc2s1,.,3.3%,.,.,.,i
O=C1CCSC2(C(=O)N(Cc3ccc(F)cc3)c3ccccc32)N1c1cccc(F)c1 (stereo not drawn),.,.,12.6µM*,-50.3%,.,.
CCS(=O)(=O)Nc1cc(C(=O)N[C@H]2CCCCNC2=O)c2c(c1)nc(-c1ccccc1)n2C,.,.,.,.,.,i
CC(=O)c1ccc(Nc2nc3c(S(=O)(=O)c4ccccc4)nnn3c3ccc(Cl)cc23)cc1,.,9.9%,-10.2%,-8.6%,.,i
CCOC(=O)c1ccc(N2C(=O)c3[nH]nc(-c4ccccc4)c3C2c2ccc(CC)cc2)cc1 (stereo not drawn),.,?,11.2µM*,11.2µM*,.,.
Nc1nc(N)c2c(Oc3ccc(F)cc3)cccc2n1,.,.,12.6µM*,-50.0%,.,.
Cc1ccc(S(=O)(=O)N2CCN(CC(=O)N3CCCC3)CC2)c(C)c1,-9.4,-17.4%,5.7%,3.5%,8.7,.
Cc1ccc(F)cc1CNC(=O)c1sc2ncnc(NCC3CCCO3)c2c1C (stereo not drawn),.,.,.,.,.,i
Nc1nc2c(s1)CCc1c-2cnn1-c1ccccc1,.,.,17.8µM*,-120.7%,-17.4,?
